This is part of a sample that, as a whole, favours compounds with a hit. Of some 83,000 tested, about 20% had one in any assay.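 How to read the values: 0–100, growth inhibition (40 = 60% inhibited); 0, no net growth; -100 to 0, cell death (-40 = 40% of starting cells died; -100 = all dead).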 Active and inactive are the calls of the source. How the source made its calls: active means growth percent below 10; inactive means the rest.
Experiments:
Test in all cases: NCI-60 one-dose screen, 48 h (100 = growth as untreated, 0 = no growth, -100 = all killed)
Conditions in all cases: 10 µM unless noted
SR leukemia = system: SR leukemia
RPMI-8226 leukemia = system: RPMI-8226 leukemia
OVCAR-8 ovarian = system: OVCAR-8 ovarian
OVCAR-5 ovarian = system: OVCAR-5 ovarian
OVCAR-4 ovarian = system: OVCAR-4 ovarian
SK-OV-3 ovarian = system: SK-OV-3 ovarian
IGROV1 ovarian = system: IGROV1 ovarian
OVCAR-3 ovarian = system: OVCAR-3 ovarian
HS 578T breast = system: HS 578T breast
NCI/ADR-RES ovarian = system: NCI/ADR-RES ovarian

Measured: growth

O=C(N/N=C/c1ccc(-c2cccc([N+](=O)[O-])c2)s1)c1[nH]c2ccc(Br)cc2c1-c1ccccc1
inactive: SR leukemia 69.9% | RPMI-8226 leukemia 89.2% | OVCAR-8 ovarian 95.9% | OVCAR-5 ovarian 106% | OVCAR-4 ovarian 82.1% | SK-OV-3 ovarian 93.4% | IGROV1 ovarian 102% | OVCAR-3 ovarian 62.1% | HS 578T breast 82.4% | NCI/ADR-RES ovarian 105%

Cn1cc(Nc2ncnc(-c3ccc(N4CCCC4)c(C#N)c3)n2)cn1
inactive: SR leukemia 28.7% | RPMI-8226 leukemia 83.9% | OVCAR-8 ovarian 84.4% | OVCAR-5 ovarian 85.4% | OVCAR-4 ovarian 78.9% | SK-OV-3 ovarian 76.4% | IGROV1 ovarian 51.7% | OVCAR-3 ovarian 81.6% | HS 578T breast 41.3% | NCI/ADR-RES ovarian 67.3%

Cc1nn(-c2ccccc2)c2nc(C)n(CC(=O)N/N=C/c3ccccc3O)c(=O)c12
inactive: SR leukemia 54.7% | RPMI-8226 leukemia 29.1% | OVCAR-8 ovarian 22% | OVCAR-5 ovarian 46.6% | OVCAR-4 ovarian 31.2% | SK-OV-3 ovarian 25% | IGROV1 ovarian 24.2% | OVCAR-3 ovarian 51.3% | HS 578T breast 55.4% | NCI/ADR-RES ovarian 16.7%

O=C(CSc1nc2sc3c(c2c(=O)n1-c1ccc(Cl)cc1)CCCC3)N/N=C/C=C/c1ccccc1
inactive: OVCAR-3 ovarian 78.3%
active: SR leukemia -23.2% | RPMI-8226 leukemia -0.68% | OVCAR-8 ovarian -51.3% | OVCAR-5 ovarian -38.9% | OVCAR-4 ovarian -31% | SK-OV-3 ovarian -11.2% | IGROV1 ovarian -5.52% | HS 578T breast -16.9% | NCI/ADR-RES ovarian -10.7%

COc1c(F)ccc(C(=O)Nc2ccc3nc(NC(=O)C4CCCN(S(=O)(=O)c5ccc(C(C)(C)C)cc5)C4)sc3c2)c1F (stereo not given)
inactive: SR leukemia 17.3% | RPMI-8226 leukemia 44.3% | OVCAR-8 ovarian 84.9% | OVCAR-5 ovarian 81.3% | OVCAR-4 ovarian 54% | SK-OV-3 ovarian 80.8% | IGROV1 ovarian 55.5% | OVCAR-3 ovarian 83.9% | HS 578T breast 58.2% | NCI/ADR-RES ovarian 67.6%

CN(C)c1nc(NCCNS(=O)(=O)c2ccc(C(=O)/C=C/c3ccc(C(F)(F)F)cc3)cc2)nc(N2CCOCC2)n1
inactive: OVCAR-4 ovarian 56.5% | SK-OV-3 ovarian 76.2% | HS 578T breast 67.8%
active: SR leukemia -23% | RPMI-8226 leukemia -44.2% | OVCAR-8 ovarian 1.73% | OVCAR-5 ovarian 5.43% | IGROV1 ovarian -93.9% | OVCAR-3 ovarian -43% | NCI/ADR-RES ovarian -31.5%

COc1c2c(c(Br)c3c1C(CCc1ccccc1)N(C)CC3)OCO2 (stereo not given)
inactive: SR leukemia 31% | RPMI-8226 leukemia 16.7% | OVCAR-8 ovarian 48.4% | OVCAR-5 ovarian 29.9% | OVCAR-4 ovarian 59.9% | SK-OV-3 ovarian 76.8% | IGROV1 ovarian 19.5% | OVCAR-3 ovarian 55.5% | HS 578T breast 61.4% | NCI/ADR-RES ovarian 40%

COc1ccc(N=Nc2c(N)nn3c(-c4cc5cc(Br)ccc5oc4=O)ccnc23)cc1
inactive: SR leukemia 28% | RPMI-8226 leukemia 48.5% | OVCAR-8 ovarian 19.5% | OVCAR-5 ovarian 33.4% | OVCAR-4 ovarian 32.2% | SK-OV-3 ovarian 17.4% | OVCAR-3 ovarian 25.3% | HS 578T breast 35.4% | NCI/ADR-RES ovarian 15.5%
active: IGROV1 ovarian 6.35%

COc1ccc(N=Nc2c(N)nn3c(N)c(C#N)c(-c4ccc(F)cc4)nc23)cc1
inactive: SR leukemia 78.4% | RPMI-8226 leukemia 50.3% | OVCAR-8 ovarian 29.6% | OVCAR-5 ovarian 95.9% | OVCAR-4 ovarian 50.9% | SK-OV-3 ovarian 43.1% | IGROV1 ovarian 76.9% | OVCAR-3 ovarian 103% | HS 578T breast 20.6% | NCI/ADR-RES ovarian 25.1%

Cc1ccc(N=Nc2c(N)nn3c(-c4cc5ccccc5oc4=O)ccnc23)cc1
active: RPMI-8226 leukemia 9.76%
inactive: SR leukemia 75.7% | OVCAR-8 ovarian 51.4% | OVCAR-5 ovarian 54.6% | OVCAR-4 ovarian 77.9% | SK-OV-3 ovarian 99.9% | IGROV1 ovarian 32.4% | OVCAR-3 ovarian 37.4% | HS 578T breast 62.6% | NCI/ADR-RES ovarian 27%

O=C(c1ccc(O)cc1)C1[C@H](c2ccc(Cl)cc2)[C@@H](c2ccccc2)NC12C(=O)Nc1ccccc12 (stereo not given in full)
inactive: OVCAR-8 ovarian 12.5% | SK-OV-3 ovarian 43.7%
active: SR leukemia -47.2% | RPMI-8226 leukemia -3.39% | OVCAR-5 ovarian 9.48% | OVCAR-4 ovarian 9.88% | IGROV1 ovarian 3.49% | OVCAR-3 ovarian 6.48% | HS 578T breast -11.8% | NCI/ADR-RES ovarian -35%

CC[C@]12C=CCN3CC[C@@]4(c5ccc(OC)cc5N(C)[C@H]4[C@@](O)(C(=O)OC)[C@@H]1OC(=O)CCCC[P+](c1ccc(F)cc1)(c1ccc(F)cc1)c1ccc(F)cc1)[C@@H]32
inactive: SR leukemia 28.8% | OVCAR-8 ovarian 20% | OVCAR-5 ovarian 49.7% | OVCAR-4 ovarian 33.1% | SK-OV-3 ovarian 41.4% | OVCAR-3 ovarian 12.6% | NCI/ADR-RES ovarian 105%
active: RPMI-8226 leukemia 4.14% | IGROV1 ovarian -42.8% | HS 578T breast -2.23%

c1n[nH]cc1-c1nc2ccc3[nH]ncc3c2c2c1CC1(CCOCC1)CC2
inactive: RPMI-8226 leukemia 49.8% | OVCAR-8 ovarian 35.4% | OVCAR-5 ovarian 87.7% | OVCAR-4 ovarian 70.2% | IGROV1 ovarian 61.2% | OVCAR-3 ovarian 52.5% | NCI/ADR-RES ovarian 96.5%
active: SR leukemia 2.94% | SK-OV-3 ovarian -0.483% | HS 578T breast 5.29%

COc1cccc2nc(Nc3cccc(NC(=O)c4ccc(CN5CCN(C)CC5)c(C(F)(F)F)c4)c3)ccc12
active: SR leukemia -36.1% | RPMI-8226 leukemia -40.2% | OVCAR-8 ovarian -65.2% | OVCAR-5 ovarian -98% | OVCAR-4 ovarian -82.9% | SK-OV-3 ovarian -81.9% | IGROV1 ovarian -87.1% | OVCAR-3 ovarian -36.6% | HS 578T breast -21.1% | NCI/ADR-RES ovarian -89.7%

Reference: PubChem BioAssay (NCI)
